This is a sample that favours compounds with a hit; in the whole collection about 0.82% have one here.
RTF Ca sens act: increases calcium sensitivity of human cardiac regulated thin filaments | IANBD-labeled TnC RTF fluorescence at EC20 calcium; 0% EC20 calcium, 100% full calcium | activation, % at 7.2 µM | 0.24% of 340,000 active;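 active = activation above the mean over all tested compounds plus 3 SD, cut at about 30% in these data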;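 note: rise in fluorescence read as greater calcium sensitivity of cardiac thin filaments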
Cardiac RTF inh: cardiac RTF calcium desensitization | P19429+P45379 | IANBD-labeled cardiac RTF, Ca2+ fluorescence | inhibition, % at 7.15 µM | 0.12% of 340,000 active;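 active = inhibition above the mean inhibition of all tested compounds plus 3 SD, cut at about 17% in these data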;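 note: assay run at fixed EC70 calcium of 1.6 mM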
Keap1 Nrf2 FP: Keap1-Nrf2 (human) interaction inhibition; Q14145; Keap1 Kelch-Nrf2 peptide fluorescence polarization, 1536-well; inhibition, % at 9.4 µM; 0.15% of 340,000 active; in the data active = inhibition above about 12%;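 note: human Keap1 Kelch domain with fluorescein labeled Nrf2 9mer peptide probe; 0% = neutral control wells and 100% = peptide positive control; higher means more block of Keap1 binding to Nrf2 peptide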
LANA DNA inh: blocks KSHV LANA C-terminal domain binding to DNA | 0.078% of 340,000 active | inhibition, % at 9 µM | MBP-C-LANA/FAM-LBS DNA binding, fluorescence polarization;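 active = highest replicate inhibition at or above 60% at 9 µM, even if other replicates fall short; inactive = all replicates below 60% inhibition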;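 note: 0% = neutral control wells and 100% = 4 µM acridine orange control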
eLon inh: E. coli protease La inhibition | P0A9M0 | purified E. coli Lon protease, fluorescence polarization | inhibition, % at 7.94 µM | 0.42% of 360,000 active | AID 602123; in the data active = inhibition above about 13%, passing the limit was not always enough;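 note: 0% = enzyme with probe and DMSO and 100% = no enzyme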
Target sequence (P0A9M0 whole entry, looked up): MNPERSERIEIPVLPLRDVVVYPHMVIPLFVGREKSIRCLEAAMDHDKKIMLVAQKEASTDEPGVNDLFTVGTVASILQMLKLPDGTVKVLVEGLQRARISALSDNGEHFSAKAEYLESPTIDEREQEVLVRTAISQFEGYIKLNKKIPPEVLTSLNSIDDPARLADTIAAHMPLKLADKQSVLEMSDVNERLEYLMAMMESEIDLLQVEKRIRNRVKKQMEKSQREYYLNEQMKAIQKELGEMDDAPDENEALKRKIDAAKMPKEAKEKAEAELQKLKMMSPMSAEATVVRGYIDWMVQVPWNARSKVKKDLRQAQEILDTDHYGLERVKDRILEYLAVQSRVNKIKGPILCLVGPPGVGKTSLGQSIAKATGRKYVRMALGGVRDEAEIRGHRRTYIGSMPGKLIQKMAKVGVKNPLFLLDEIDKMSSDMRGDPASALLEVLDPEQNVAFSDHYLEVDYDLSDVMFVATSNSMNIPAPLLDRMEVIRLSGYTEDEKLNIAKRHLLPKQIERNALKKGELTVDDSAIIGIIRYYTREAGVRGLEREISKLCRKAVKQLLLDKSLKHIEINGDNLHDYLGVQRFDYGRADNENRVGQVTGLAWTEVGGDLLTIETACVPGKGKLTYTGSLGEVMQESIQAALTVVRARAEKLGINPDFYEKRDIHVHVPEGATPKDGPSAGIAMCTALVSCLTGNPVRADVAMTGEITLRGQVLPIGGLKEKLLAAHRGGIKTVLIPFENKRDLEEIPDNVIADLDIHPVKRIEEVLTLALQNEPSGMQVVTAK
RTF inh confirm: confirmation of inhibitors of cardiac thin filament calcium sensitivity; shares compounds with Cardiac RTF inh; reconstituted cardiac thin filaments, calcium sensitivity fluorescence; inhibition, % at 7.15 µM; 8% of 360 active; AID 504635; in the data active = inhibition above about 18%
The depositor's hits bear a star; ! = not confirmed by another sample.

Screening COc1ccc(-c2cc(-c3ccc(OC)cc3)[nH]n2)cc1 returned RTF Ca sens act 4.4, Cardiac RTF inh 17.4*, Keap1 Nrf2 FP -4.3, LANA DNA inh 0.2, eLon inh -2.4 and RTF inh confirm 0.5.
For OC(CN1c2ccccc2Sc2ccccc21)Cn1nnc2ccccc21 (stereo unspecified) the results were RTF Ca sens act -1.4, Cardiac RTF inh 21.2*, Keap1 Nrf2 FP -1.0, LANA DNA inh 1.2, eLon inh 8.8 and RTF inh confirm -8.3.
For CC1(C)C(=O)Nc2ccccc2N1C(=O)COC(=O)c1cccnc1Cl the results were RTF Ca sens act -5.1, Cardiac RTF inh -3.6, Keap1 Nrf2 FP -1.4, LANA DNA inh 0.8 and eLon inh 4.0.
`CC(c1ccccc1)n1c(S(=O)(=O)O)nc2ccccc21` (stereo unspecified) gave RTF Ca sens act -3.8, Cardiac RTF inh -1.4, Keap1 Nrf2 FP -1.8, LANA DNA inh -1.1 and eLon inh -2.6.
`O=C(O[C@@H]1OC2COC(=O)c3cc(O)c(O)c(O)c3-c3c(cc(O)c(O)c3O)C(=O)O[C@@H]([C@H]1O)[C@@H]2O)c1cc(O)c(O)c(O)c1` gave RTF Ca sens act -60.1, Cardiac RTF inh 129.7*, LANA DNA inh 120.8*, eLon inh 32.8* and RTF inh confirm 167.2*.
`COc1ccc(CC(N)c2csc(Nc3cc(NCc4ccco4)ncn3)n2)cc1` (stereo unspecified) gave eLon inh -6.8.
c1ccc(-c2noc(C34CC5CC(CC(C5)C3)C4)n2)nc1 was read as RTF Ca sens act 2.2, Cardiac RTF inh 18.4*, Keap1 Nrf2 FP 1.9, LANA DNA inh -0.1, eLon inh -3.6 and RTF inh confirm -5.0.
For CCc1cc(C(=O)N/N=C/c2ccc(OC)cc2)c2ccccc2n1 the results were RTF Ca sens act -8.9, Cardiac RTF inh 18.5*, Keap1 Nrf2 FP -0.7, LANA DNA inh -0.7, eLon inh 0.5 and RTF inh confirm -5.4.
For COc1ccc(NC(=O)CCNC(=O)C2CCN(S(=O)(=O)c3ccccc3)CC2)cc1OC the results were eLon inh -10.8.
Screening COc1ccc(CNC(=O)C2CCC(=O)N(CCCN3CCCC3=O)C2)cc1 (stereo unspecified) returned RTF Ca sens act 1.5, Cardiac RTF inh -6.8, Keap1 Nrf2 FP -6.1, LANA DNA inh -0.6 and eLon inh 0.8.
O=C(NCC(c1cccs1)N1CCOCC1)c1ccc([N+](=O)[O-])cc1 (stereo unspecified) was read as RTF Ca sens act -4.7, Cardiac RTF inh 17.4*, Keap1 Nrf2 FP -0.4, LANA DNA inh 3.1, eLon inh 0.7 and RTF inh confirm -3.5.
Screening COc1ccc(CN(C)C(=O)COC(=O)c2c(-c3ccccc3Cl)noc2C)cc1 returned RTF Ca sens act -2.0, Cardiac RTF inh 17.6*, Keap1 Nrf2 FP -4.1, LANA DNA inh 1.2, eLon inh 1.7 and RTF inh confirm -8.3.
Screening CSC(=NCc1ccc(F)cc1)NS(=O)(=O)c1cccs1 returned RTF Ca sens act -0.9, Cardiac RTF inh 17.2*, Keap1 Nrf2 FP 4.9, LANA DNA inh -3.1, eLon inh -14.1 and RTF inh confirm 0.1.
`COc1ccc(NC(=O)C2c3ccccc3OCC(=O)N2C2CC2)cc1` (stereo unspecified) gave eLon inh 4.6.
Screening COc1ccc(NC(=O)C2CCCN2S(=O)(=O)c2ccc3c(c2)CC(C)N3C(C)=O)cc1OC (stereo unspecified) returned RTF Ca sens act 0.0, Cardiac RTF inh -12.4, Keap1 Nrf2 FP 0.6, LANA DNA inh -1.1 and eLon inh -1.4.
For CC(=O)c1ccc(NC(=O)c2noc(C(C)C)c2[N+](=O)[O-])cc1 the results were RTF Ca sens act -6.1, Cardiac RTF inh 187.6*, Keap1 Nrf2 FP -5.3, LANA DNA inh -0.7, eLon inh 1.6 and RTF inh confirm -2.8.
For O=C(N/N=C/c1cn(Cc2cccc(F)c2)c2ccccc12)c1cc(O)cc(O)c1 the results were RTF Ca sens act -15.4, Cardiac RTF inh 20.6*, Keap1 Nrf2 FP -0.5, LANA DNA inh 19.3, eLon inh -0.9 and RTF inh confirm 6.4.
For Cc1[nH][nH]c(=O)c1N=Nc1ccccc1Cl the results were RTF Ca sens act 7.3, Cardiac RTF inh -1.1, Keap1 Nrf2 FP -4.4 and eLon inh 1.2.
`COc1cc(/C=C/C(=O)OCC(=O)NC(=O)NC23CC4CC(CC(C4)C2)C3)ccc1OCC#N` gave RTF Ca sens act 4.8, Cardiac RTF inh 18.5*, Keap1 Nrf2 FP -2.8, LANA DNA inh -0.6, eLon inh 8.8 and RTF inh confirm -2.4.
CCN(CCNCC(O)COCc1ccc(Cl)cc1)c1cccc(C)c1 (stereo unspecified) was read as RTF Ca sens act -0.4, Cardiac RTF inh -2.4, Keap1 Nrf2 FP 0.0, LANA DNA inh 2.0 and eLon inh -2.0.
`CC(O)c1nc2ccccc2n1CCCCOc1ccccc1` (stereo unspecified) gave RTF Ca sens act -2.2, Cardiac RTF inh 21.5*, Keap1 Nrf2 FP -2.0, LANA DNA inh 0.1, eLon inh -0.1 and RTF inh confirm -4.6.
Screening Cc1ccc(C(=O)NNC(=O)c2csc(N3CCOCC3)n2)o1 returned RTF Ca sens act 3.2, Cardiac RTF inh 6.4, Keap1 Nrf2 FP 3.9, LANA DNA inh 0.3 and eLon inh -14.7.
CC(C)(C)C(=O)NC(n1cnc2c(N3CCOCC3)ncnc21)C(Cl)(Cl)Cl (stereo unspecified) was read as RTF Ca sens act 1.0, Cardiac RTF inh 19.1*, Keap1 Nrf2 FP 1.5, LANA DNA inh 1.2, eLon inh 4.3 and RTF inh confirm -8.8.
`Cc1ccc2nc(C)c(CN3CCN(c4ccc([N+](=O)[O-])cc4Cl)CC3)n2c1` gave RTF Ca sens act -3.0, Cardiac RTF inh 2.4, Keap1 Nrf2 FP 1.8, LANA DNA inh 1.4 and eLon inh -1.3.
For CC1=C(C(=O)N(C)C)CC(CC(=O)NC2CCCC2)C(=O)N1Cc1ccc(F)cc1 (stereo unspecified) the results were eLon inh 4.2.
For CC(C)(C)OC(=O)N1Cc2[nH]c3ccccc3c2C[C@@H]1C(=O)O the results were RTF Ca sens act -1.0, Cardiac RTF inh -6.9, Keap1 Nrf2 FP -0.8, LANA DNA inh 0.2 and eLon inh -6.7.
Screening c1coc(CNC2CCCCCCC2)c1 returned RTF Ca sens act 2.4, Cardiac RTF inh 18.2*, Keap1 Nrf2 FP -1.7, LANA DNA inh -0.8, eLon inh -6.6 and RTF inh confirm -5.4.
`CC(=O)Nc1ccc(OS(=O)(=O)c2ccc(Cl)cc2)cc1` gave RTF Ca sens act -2.5, Cardiac RTF inh -3.2, Keap1 Nrf2 FP -5.4, LANA DNA inh -0.1 and eLon inh 1.2.
